Data from PubChem BioAssay (NCI).
About 83,000 compounds went through this panel and 20% of them were active in at least one assay; those are over-represented in the sample as a whole.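 Note: values are percent growth. 100 is the growth of untreated cells, values between 100 and 0 indicate rising inhibition; between -100 and 0 indicates cell death.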 Values without a mark were called inactive. Active and inactive are the calls of the source. How the source made its calls: active means growth percent below 10; inactive means the rest.

Legend:
Test in all cases: NCI-60 one-dose screen, 48 h (100 = growth as untreated, 0 = no growth, -100 = all killed)
Conditions in all cases: 10 µM unless noted
NCI-H23 lung = system: NCI-H23 lung
NCI-H226 lung = system: NCI-H226 lung
NCI-H322M lung = system: NCI-H322M lung
HOP-62 NSCLC = system: HOP-62 NSCLC
NCI-H460 lung = system: NCI-H460 lung
HOP-92 NSCLC = system: HOP-92 NSCLC
NCI-H522 lung = system: NCI-H522 lung
A549/ATCC NSCLC = system: A549/ATCC NSCLC
786-0 renal = system: 786-0 renal
COLO 205 colon = system: COLO 205 colon
DU-145 prostate = system: DU-145 prostate
K-562 leukemia = system: K-562 leukemia
MALME-3M melanoma = system: MALME-3M melanoma
MDA-MB-231 breast = system: MDA-MB-231 breast
RXF 393 renal = system: RXF 393 renal
SF-268 CNS = system: SF-268 CNS
SF-295 CNS = system: SF-295 CNS
SF-539 CNS = system: SF-539 CNS
UACC-257 melanoma = system: UACC-257 melanoma
M14 melanoma = system: M14 melanoma

SMILES	growth (NCI-H23 lung)	growth (NCI-H226 lung)	growth (NCI-H322M lung)	growth (HOP-62 NSCLC)	growth (NCI-H460 lung)	growth (HOP-92 NSCLC)	growth (NCI-H522 lung)	growth (A549/ATCC NSCLC)	growth (786-0 renal)	growth (COLO 205 colon)	growth (DU-145 prostate)	growth (K-562 leukemia)	growth (MALME-3M melanoma)	growth (MDA-MB-231 breast)	growth (RXF 393 renal)	growth (SF-268 CNS)	growth (SF-295 CNS)	growth (SF-539 CNS)	growth (UACC-257 melanoma)	growth (M14 melanoma)
CCOC(=O)C1=C(C)NC(=O)NC1c1c(Cl)n(CCCl)c2ccccc12 (stereo not given)	92.5%	92%	92.6%	90.8%	98.9%	42.9%	90%	95.4%	92.9%	117%	107%	99.3%	94.4%	105%	98.1%	88%	95.3%	97.2%	92.7%	98.2%
N=C(N)c1ccc(-c2ccc(-c3ccccc3)o2)cc1	3.73% (active)	-26.4% (active)	-37.8% (active)	-50.7% (active)	-73.1% (active)	-59.5% (active)	-82.6% (active)	-30.1% (active)	-86% (active)	-87.7% (active)	-11.2% (active)	-33.2% (active)	-81.5% (active)	-58.2% (active)	-76.3% (active)	-31.1% (active)	-70.4% (active)	-83.7% (active)	-72.4% (active)	-91.3% (active)
COc1ccc(C(=O)N2c3ccccc3Sc3ccccc32)c(OC)c1	38%	31.3%	62.2%	48.4%	9.97% (active)	31.3%	-9.67% (active)	30.6%	28.6%	-11.4% (active)	9.99% (active)	10.5%	66.9%	38.4%	-0.69% (active)	36.6%	11.6%	-18.8% (active)	77%	-9.55% (active)
N#CC1=C(N)Oc2c(ccc3ccccc23)C1c1ccccc1 (stereo not given)	25.7%	61.6%	55.6%	12.8%	6.31% (active)	38.2%	-15.8% (active)	10.8%	13.5%	-49.8% (active)	13.4%	9.05% (active)	46.5%	28.3%	68.5%	19.2%	8.94% (active)	-3.42% (active)	37.5%	3.13% (active)
CCNCCNc1cc(C2CCCCC2)c(C#N)c2nc3ccccc3n12	44.7%	15.3%	-3.13% (active)	16.1%	-23.4% (active)	-24.5% (active)	-9.52% (active)	3.05% (active)	4.62% (active)	-52.8% (active)	32.6%	-38.8% (active)	-72.4% (active)	-48.7% (active)	-81.1% (active)	22.3%	-53.5% (active)	-88.8% (active)	-67.2% (active)	-66% (active)
COc1ccc(C2CC(c3ccc(Nc4nc(Nc5ccccc5)nc(Nc5ccccc5)n4)cc3)=NN2C(C)=O)cc1 (stereo not given)	97.4%	98.1%	107%	95.2%	116%	78%	88.7%	88.1%	88.5%	111%	144%	75.2%	110%	95.5%	-10.9% (active)	139%	99.5%	121%	88.4%	107%
CCC(=O)Oc1ccc(-c2ccccc2)cc1Br	101%	96.1%	111%	104%	98.8%	87.7%	108%	105%	105%	109%	107%	107%	109%	103%	106%	103%	104%	106%	106%	102%
COc1ccc(C2=C(Nc3ccc(C(=O)Nc4ccccc4)cc3)C(=O)N(C)C2=O)cc1	88.7%	95.2%	88.7%	72.2%	108%	117%	59.9%	78.2%	105%	105%	98%	81.5%	93.7%	83.2%	105%	97.1%	98.9%	97.6%	87.6%	99.9%
COc1ccc(/C=C(\C#N)n2nnc3ccc(Cl)cc32)cc1	71%	105%	80.8%	111%	83.9%	74.2%	17.8%	58.9%	39.8%	83.1%	64.5%	21.2%	79.5%	76.1%	48.7%	76.1%	85.7%	53.2%	76.3%	58.1%
Cc1ccc(-c2nc([P+](c3ccccc3)(c3ccccc3)c3ccccc3)c(S(=O)(=O)c3ccc(C)cc3)o2)cc1	15%	46.9%	57.2%	17.7%	4.75% (active)	-7.71% (active)	4.04% (active)	27.5%	-18.7% (active)	-38.1% (active)	25.5%	4.12% (active)	-0.571% (active)	3.47% (active)	-28.6% (active)	45.5%	81%	-65.6% (active)	3.98% (active)	19.3%
Nc1cnc(C(=O)NNc2nc3cc(F)ccc3n3cccc23)cn1	44%	49.5%	26.3%	33%	7.9% (active)	64.2%	16.7%	38.8%	37.7%	9.48% (active)	37.8%	23.7%	59.9%	35.9%	70.6%	36%	12.7%	33.9%	50.9%	23.3%
COc1ccc(/C=C/C(=O)c2cc3c(N)c(C(=O)Nc4cccc5ccccc45)sc3nc2C)cc1	85.1%	85%	95.8%	74.5%	75.9%	77.1%	26.1%	68.7%	46.4%	103%	84.5%	28.8%	64.7%	93%	63.4%	74.5%	54.4%	76.9%	65.2%	60%
O=C1/C(=C\c2ccc3nccnc3c2)SC(=S)N1CCc1ccc(O)cc1	98.2%	96%	103%	108%	102%	-3.77% (active)	65.9%	101%	60.6%	119%	59.6%	96.9%	75.7%	88.7%	93%	90.8%	105%	82.2%	81.9%	85.5%
Cc1c2cnccc2c(C)c2c1c1cc(C#N)ccc1n2C	-37.4% (active)	-18.6% (active)	-16% (active)	-25.5% (active)	-19.7% (active)	-12.1% (active)	-71% (active)	-19.8% (active)	-16.1% (active)	-37.2% (active)	3.34% (active)	-8.24% (active)	-77.4% (active)	-23.5% (active)	-85.1% (active)	-8.27% (active)	-11.7% (active)	-61.7% (active)	-29% (active)	-83.3% (active)
O=S(=O)(NCCCNc1nccc(-c2c(-c3ccc(F)c(O)c3)nc3occn23)n1)c1ccc(Cl)cc1	70.7%	103%	85.3%	88.3%	62.3%	68.8%	63.1%	72.4%	106%	42.9%	73.5%	45.8%	5.66% (active)	40.4%	30.8%	66.5%	103%	87.5%	33.8%	19.6%
